Experimental data as given in PubChem BioAssay AID1030 (National Center for Advancing Translational Sciences (NCATS), 2008).
Out of some 220,000 compounds screened, about 16,000 (7.3%) were called active. Entries that show only a call come without a potency. About 25% were inconclusive and are not listed. The sample holds actives, similar compounds and a random draw of the others, so the mix is not that of the screen. Calls come from the whole dose curve; as a rule, active = well fitted inhibition curve with a large enough effect (not every such curve was filed as active); inconclusive = small, poorly fitted or top-dose-only effect, or another doubt; inactive = no such curve, though single readings can be large or run the other way.

target: Aldehyde dehydrogenase 1A1 (Homo sapiens) (UniProt P00352); test: qHTS Assay for Inhibitors of Aldehyde Dehydrogenase 1 (ALDH1A1); conditions: Purified ALDH1A1, NADH fluorescence, propionaldehyde substrate; series mostly up to 75.3 µM
Sequence (P00352 whole entry, looked up): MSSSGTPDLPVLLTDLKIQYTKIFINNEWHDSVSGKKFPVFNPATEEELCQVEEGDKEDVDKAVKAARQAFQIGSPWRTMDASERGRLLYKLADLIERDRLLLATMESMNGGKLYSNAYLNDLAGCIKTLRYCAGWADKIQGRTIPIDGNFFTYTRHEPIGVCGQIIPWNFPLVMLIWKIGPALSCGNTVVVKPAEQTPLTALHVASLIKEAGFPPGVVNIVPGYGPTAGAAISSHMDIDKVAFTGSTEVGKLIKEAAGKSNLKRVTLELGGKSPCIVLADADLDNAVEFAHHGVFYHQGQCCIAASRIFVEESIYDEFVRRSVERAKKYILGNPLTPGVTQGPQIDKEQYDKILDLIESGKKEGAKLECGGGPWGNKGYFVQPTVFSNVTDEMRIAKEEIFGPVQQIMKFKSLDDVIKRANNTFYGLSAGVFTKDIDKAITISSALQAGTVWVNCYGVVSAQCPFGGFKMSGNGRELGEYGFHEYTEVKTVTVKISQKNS
Potency is the fitted concentration of half-maximal effect.

Row | Structure (SMILES) | Potency | activity, negative = inhibition
1 | COc1ccc(C=Nc2cccc3ncccc23)cc1 | 17.8 µM (active) | –
2 | CC1CCN(S(=O)(=O)c2ccc(S(=O)(=O)NCc3ccco3)cc2)CC1 | inactive | –
3 | COC(=O)[C@@H](NC(=O)NCc1cccc(OC)c1)C(C)C | 10 µM (active) | –
4 | COc1ccc(-c2c(C)cc3oc(=O)cc(-c4ccccc4)c3c2C)cc1C=O | 0.126 µM (active) | –
5 | COc1ccccc1CC(=O)Nc1ccc([N+](=O)[O-])cc1OC | inactive | –
6 | O=C(Nc1ccccc1)c1ccc2c(c1)OCO2 | inactive | –
7 | CC(=O)NCCC(=O)Nc1cc(S(=O)(=O)N2CCOCC2)ccc1N1CCOCC1 | inactive | –
8 | Cc1c(Br)c([N+](=O)[O-])nn1CC(=O)N1CCN(Cc2ccccc2)CC1 | inactive | –
9 | Cc1cc(C(=O)OCC(=O)c2c(N)n(C)c(=O)n(C)c2=O)c(C)o1 | inactive | –
10 | COc1ccc(CCn2nnnc2C(c2ccccc2)N2CCN(C)CC2)cc1OC (configuration not stated) | inactive | –
11 | CC(=O)N/N=C(\C)c1ccc(Br)cc1Br | inactive | –
12 | Cc1ccc(C(=O)NCC(=O)O)s1 | inactive | –
13 | CCOC(=O)C1CCCN(C(=O)CN(c2ccc(OC)cc2)S(=O)(=O)c2c(C)noc2C)C1 (configuration not stated) | inactive | –
14 | O=C(N/N=C/c1c(Cl)[nH]c2ccccc12)c1sc2ccccc2c1Cl | inactive | –
15 | COc1ccc(OC)c(C(=O)c2ccc(C(=O)O)cc2)c1 | inactive | –
16 | CCOc1ccc(N=Cc2c(O)n(-c3cccc(C)n3)c(=O)c3ccccc23)cc1 | inactive | –
17 | CCN(CC)S(=O)(=O)c1ccc(N2CCCC2)c(NS(=O)(=O)c2cccs2)c1 | 0.282 µM (active) | –
18 | CC(=O)NC1=NN(C(C)=O)C(C)(CCS(=O)(=O)c2ccc(Cl)c(Cl)c2)S1 (configuration not stated) | inactive | –
19 | CC1(C)CC(=O)C=C(N2CCOCC2)C1 | inactive | –
20 | N#CC1=C(N)N(c2ccc(F)cc2)C(=O)C1 | 22.4 µM (active) | –
21 | C[C@@]12CCC(=O)C=C1CC[C@H]1C2[C@@H](O)C[C@]2(C)[C@@H]1CC[C@@]2(O)C(=O)COC(=O)C1CCCC1 (some centres not stated) | – | -0.294% [at 13.5 µM] (inactive)
22 | O=C(N/N=C/c1ccc(Cl)cc1)c1nc2ccc([N+](=O)[O-])cc2c(=O)[nH]1 | inactive | –
23 | c1ccc2sc(NN=C3CCCC3)nc2c1 | inactive | –
24 | Cc1cccc(NC(=O)CSC(N)=O)c1C | 7.08 µM (active) | –

Row | Structure (SMILES) | Potency | activity, negative = inhibition
25 | COc1ccc(CNc2c(CO)cnc3c2cnn3C)cc1 | inactive | –
26 | CCCSC1=C(C#N)C(c2ccccc2C)C(C(=O)OC)C(=O)N1 (configuration not stated) | inactive | –
27 | CCOc1cc(NC(=O)c2ccccn2)c(OCC)cc1NC(=O)c1ccc(OC)cc1 | inactive | –
28 | c1ccc(Cc2cc[n+](Cc3ccccc3)cc2)cc1 | inactive | –
29 | O=C(Cc1ccccc1)NNS(=O)(=O)c1ccc([N+](=O)[O-])cc1 | inactive | –
30 | Cc1cccc(NC(=O)c2nnn(-c3cccc(C(F)(F)F)c3)c2N)c1 | inactive | –
31 | CC(=O)c1c(C)[nH]c(C(=O)Nc2cc(S(=O)(=O)N(C)C)ccc2C)c1C | inactive | –
32 | O=C(CCN1C(=O)c2ccccc2C1=O)NCCCn1ccnc1 | inactive | –
33 | COCCCNC(=S)NC(=O)c1ccccc1 | inactive | –
34 | O=C(COC(=O)Cc1ccc(F)cc1)Nc1cc(S(=O)(=O)N2CCOCC2)ccc1N1CCCC1 | inactive | –
35 | CS(=O)(=O)c1ccc2nc(NC(=O)C3CCCCC3)sc2c1 | inactive | –
36 | Cc1cccc(-n2cc(CN3CCN(C(=O)c4ncn[nH]4)CC3)c(-c3cccc(F)c3)n2)c1 | inactive | –
37 | C=CCC1CCC(=O)N2CCCC12 (configuration not stated) | inactive | –
38 | COc1cccc(CNC(=O)CCN2C(=S)NC(C)(C)CC2C)c1 (configuration not stated) | inactive | –
39 | CCOC(=O)c1oc2c(CN3CCN(CCO)CC3)c(O)c(CC)cc2c(=O)c1-c1nc2ccccc2s1 | 28.2 µM (active) | –
40 | O=C(NCc1nnc(SCC(=O)N2CCC(Cc3ccccc3)CC2)o1)c1ccco1 | 14.1 µM (active) | –
41 | CCOC(=O)c1c(C)oc2ccc(OCC(=O)N(CC)CC)cc12 | 11.2 µM (active) | –
42 | Cc1nc([N+](=O)[O-])cn1CC(=O)Nc1ccc2c(c1)OCO2 | inactive | –
43 | CCOc1cccc(C(=O)Nc2cnn(Cc3ccccc3)c2)c1 | 3.98 µM (active) | –
44 | CN(C)S(=O)(=O)c1ccc(NC(=O)N2CCOCC2)cc1 | inactive | –
45 | O=C(COc1ccc(Cl)cc1)NCc1nnc(SCC(=O)NCC2CCCO2)o1 (configuration not stated) | inactive | –
46 | CC1CCN(C(=O)c2ccc(S(=O)(=O)Cc3cc(F)ccc3F)c([N+](=O)[O-])c2)CC1 | 7.08 µM (active) | –
47 | CCOC(=O)Cc1ncccc1C(=O)Nc1ccc(OC)cc1 | inactive | –
48 | O=C(Cc1ccc([N+](=O)[O-])cc1)N/N=C/c1ccco1 | inactive | –

Row | Structure (SMILES) | Potency | activity, negative = inhibition
49 | O=C1CCCCC(=O)c2ccccc2N1 | inactive | –
50 | COc1ccc(Cl)cc1N(CC(=O)N/N=C/c1ccc(OCC(N)=O)cc1)S(C)(=O)=O | inactive | –
51 | Cc1ccc2c(C(=O)CN3CCCC3)c(C)[nH]c2c1 | inactive | –
52 | COc1cc(NC(=O)c2cccnc2SC)cc(OC)c1 | inactive | –
53 | OC(COc1cccc(OCC(O)CN2CCCC2)c1)CN1CCCC1 (configuration not stated) | inactive | –
54 | CC1CCCCN1C(=S)NCc1ccccc1 (configuration not stated) | inactive | –
55 | O=C(NCc1ccccc1)C1=C[C@@H](C2CCCCC2)C[C@@H](OCc2ccc(CO)cc2)O1 | 12.6 µM (active) | –
56 | O=C(COc1ccc(S(=O)(=O)NCCc2ccccc2)cc1)N1CCCC1 | inactive | –
57 | COc1ccc(C(=O)Nc2ccccc2C(=O)N/N=C/c2ccc(O)c(OC)c2)cc1 | inactive | –
58 | CC(=O)NCC(=O)N(Cc1ccco1)C1(C(=O)NC2CCCC2)CCCCC1 | inactive | –
59 | CN1CCN(C(=O)C2C3C=CC(C3)C2C(=O)O)CC1 (configuration not stated) | inactive | –
60 | CCSC1=C(C#N)C(=O)n2c1cc1c2CCCC1 | 4.47 µM (active) | –
61 | CCCCN1C(=O)c2ccc(C(=O)Nc3ccc(S(=O)(=O)N(C)C)cc3)cc2C1=O | 1.78 µM (active) | –
62 | CC1(C)CC(=O)C2=C(C1)Nc1cc(C(=O)c3ccccc3)ccc1NC2c1ccccn1 (configuration not stated) | inactive | –
63 | NC(=O)c1nnsc1-c1ccc(-c2snnc2C(N)=O)cc1 | inactive | –
64 | Cc1ccsc1/C=N/n1c(=S)[nH]nc(C)c1=O | inactive | –
65 | C[C@H]1Cc2c(COc3ccccc3)nc3c(c2CO1)CN(C(=O)Nc1cccc(C#N)c1)CC3 | – | -13.5% [at 13.5 µM] (inactive)
66 | CC(N=Cc1nc(-c2ccccc2)oc1O)c1ccccc1 (configuration not stated) | inactive | –
67 | O=C(Cc1ccc(Br)cc1)N1CCN(c2ccccn2)CC1 | inactive | –
68 | S=C(NNC(=S)NC1CC2CCC1C2)NC1CC2C=CC1C2 (configuration not stated) | 20 µM (active) | –
69 | Nc1nc(SCC(=O)N2CCN(S(=O)(=O)c3ccc(Cl)cc3)CC2)n[nH]1 | inactive | –
70 | CCn1nnc(NC(=O)c2c(OC)cccc2OC)n1 | inactive | –
71 | COc1ccc(S(=O)(=O)NC(C)C(=O)Nc2cccc([N+](=O)[O-])c2)cc1 (configuration not stated) | inactive | –
72 | CSc1nc2ccc(NC(=O)c3c(F)cccc3F)cc2s1 | inactive | –
